The values below come from ChEMBL document CHEMBL1961873, “Compounds: GSK PKIS; Assays: Nanosyn kinase panel” (2012).

The first assay has as its target T1, Dual specificity tyrosine-phosphorylation-regulated kinase 2 (Homo sapiens) (UniProt Q92630).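 Also: reported values are means of DYRK2 inhibition from screening the GSK PKIS collection at 1 µM.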
T1 sequence (whole entry): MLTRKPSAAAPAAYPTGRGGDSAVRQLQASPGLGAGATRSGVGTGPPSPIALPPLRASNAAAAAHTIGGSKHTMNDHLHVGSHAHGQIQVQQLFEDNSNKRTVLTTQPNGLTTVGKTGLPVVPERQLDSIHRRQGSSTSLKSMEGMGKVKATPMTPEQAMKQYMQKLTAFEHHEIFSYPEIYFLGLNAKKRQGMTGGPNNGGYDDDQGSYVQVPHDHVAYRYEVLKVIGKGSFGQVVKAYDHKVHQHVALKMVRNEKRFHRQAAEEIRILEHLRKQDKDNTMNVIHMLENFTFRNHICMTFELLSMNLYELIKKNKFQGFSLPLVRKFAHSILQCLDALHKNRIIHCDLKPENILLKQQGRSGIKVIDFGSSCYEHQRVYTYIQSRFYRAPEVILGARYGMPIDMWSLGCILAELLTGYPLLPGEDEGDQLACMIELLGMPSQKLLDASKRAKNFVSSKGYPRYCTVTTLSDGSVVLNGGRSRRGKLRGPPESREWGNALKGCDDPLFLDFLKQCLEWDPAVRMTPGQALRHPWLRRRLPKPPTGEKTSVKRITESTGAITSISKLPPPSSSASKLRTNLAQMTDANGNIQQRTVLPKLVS
The conditions noted are these: at 1 µM.
Broadly, the inhibition is the drop in the measured response relative to a control, in per cent. Regarding `Cc1ccc(C(=O)NC2CCCCC2)cc1-c1ccc(C(=O)NCC2CC2)cc1`, the inhibition was found to be 1.81%. `COc1cc2c(cc1Nc1nc(N3CCc4ccccc43)c3cc[nH]c3n1)N(C(=O)CN(C)C)CC2`: the inhibition amounted to 2.02%. For `CC1=C(C(=O)Nc2ccc3[nH]ncc3c2)C(c2ccc(Cl)c(Cl)c2)CC(=O)N1` (stereo not drawn), the inhibition was 2.88%. As for `Nc1ncnc2occ(-c3ccc(NC(=O)Nc4cc(C(F)(F)F)cc(C(F)(F)F)c4)cc3)c12`, the inhibition came out at 2.18%. Still for that read-out and setting: as for `CS(=O)(=O)CCNCc1nc(-c2ccc3ncnc(Nc4ccc(F)c(Cl)c4)c3c2)cs1`, the figure is 2.12%; as for `COc1ccccc1Nc1ncc(-c2ccccc2)o1`, 3.04%; as for `CCn1c(-c2nonc2N)nc2cncc(C(=O)N3CCNCC3)c21`, 7.99%. In the case of `CS(=O)(=O)Nc1ccc(N/C=C2\C(=O)Nc3ccccc32)cc1`, the inhibition was -0.97%. Consider `CNC(=O)c1cncc(/C=C/c2c(Cl)cccc2Cl)c1`, for which the inhibition was 6.98%. `Fc1cccc(COc2ccc(Nc3ncnc4sc(-c5cccs5)cc34)cc2Cl)c1`: the inhibition came to 1.17%. As for `N#Cc1c(NC(=O)c2cccc3ccccc23)sc2c1CCCC2`, the inhibition came to 2.69%.

On to `CCc1cccc(NC(=O)Nc2ccc(Oc3ccc4nc(NC(=O)OC)[nH]c4c3)cc2)c1`, for which the inhibition was 1.13%. In the case of `CCn1c(-c2nonc2N)nc2ccncc21`, the inhibition amounted to 2.17%. For the compound `O=C1Nc2ccc(C(=O)c3ccco3)cc2C1=Cc1cc(Cl)c(O)c(Cl)c1`, the inhibition was 13.4%. With `CS(=O)(=O)CCNCc1ccc(-c2ccc3ncnc(Nc4ccc(OCc5ccccc5)c(Cl)c4)c3c2)o1`, the inhibition was 1.41%. As for `CCn1c(-c2nonc2N)nc2cncc(C(=O)N3CC[C@H](N)C3)c21`, the inhibition is 59.5%. The same measure, in the same setting: next, `Cc1cccc(-c2n[nH]cc2-c2ccc3ncccc3n2)n1`: 4.03%; `CCCN1CCC=C(c2ccc(Nc3nc(Nc4ccccc4C(N)=O)c4cc[nH]c4n3)c(C)c2)C1`: 44.2%; `Nc1ncnc2occ(-c3ccc(NC(=O)Nc4cccc(C(F)(F)F)c4)cc3)c12`: 2.85%.

For the next assay, the target named is Glycogen synthase kinase-3 alpha (Homo sapiens) (UniProt P49840). The conditions noted are these: at 0.1 µM.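 Also: values are mean inhibition of GSK3A.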
Glycogen synthase kinase-3 alpha (Homo sapiens), sequence (P49840 2-483 limits assumed): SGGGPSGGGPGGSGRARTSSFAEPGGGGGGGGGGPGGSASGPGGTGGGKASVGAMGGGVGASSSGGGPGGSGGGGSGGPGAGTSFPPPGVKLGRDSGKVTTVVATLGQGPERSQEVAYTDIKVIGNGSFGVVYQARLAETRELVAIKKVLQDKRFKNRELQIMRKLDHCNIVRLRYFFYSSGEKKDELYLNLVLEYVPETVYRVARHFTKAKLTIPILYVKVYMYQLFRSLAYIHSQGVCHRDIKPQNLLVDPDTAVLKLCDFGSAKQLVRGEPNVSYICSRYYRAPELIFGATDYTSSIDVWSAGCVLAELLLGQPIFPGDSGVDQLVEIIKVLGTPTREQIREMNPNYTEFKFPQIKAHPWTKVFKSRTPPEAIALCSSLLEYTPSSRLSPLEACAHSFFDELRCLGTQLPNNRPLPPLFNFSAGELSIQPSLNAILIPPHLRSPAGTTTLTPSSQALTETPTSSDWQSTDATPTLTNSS
`COc1cc2ncn(-c3cc(OCc4ccccc4C(F)(F)F)c(C(N)=O)s3)c2cc1OC`: the inhibition turned out to be 0.16%. Take `CCn1c(-c2nonc2N)nc2c(N3CCCC3)nccc21`: the inhibition was found to be 1.82%. As for `COc1ccc(-c2coc3ncnc(N)c23)cc1`, the inhibition was determined as 2.73%. Same read-out and setting: next, `Nc1nc(-c2ccc3c(c2)C(=Cc2cc(Br)c(O)c(Br)c2)C(=O)N3)cs1`: 0.62%; `CS(=O)(=O)CCN(CC#N)Cc1ccc(-c2ccc3ncnc(Nc4ccc(OCc5cccc(F)c5)c(Cl)c4)c3c2)o1`: -1.48%; `COc1ccc(-c2nn3ncccc3c2-c2ccnc(Nc3ccc(Cl)c(C(F)(F)F)c3)n2)cc1`: 2.46%.

Regarding `Cc1ccc(NC(=O)c2ccnc(N3CCCC3)c2)cc1-c1ccc(C(=O)NCC2CC2)cc1`, the inhibition was found to be 1.33%.

As to `CC(C)=Cc1cccc2c1/C(=N/Nc1ccc(S(N)(=O)=O)cc1)C(=O)N2`, the inhibition is 13.8%. For `COc1cc2ncn(-c3cc(O[C@@H](C)c4ccccc4Cl)c(C(N)=O)s3)c2cc1OC`, the inhibition worked out at 3.02%.

As for `CCCN1CCC(Oc2cc(Nc3nc(Nc4cccc(F)c4C(N)=O)c4cc[nH]c4n3)c(OC)cc2Cl)CC1`, the inhibition stood at 3.45%. For `Cc1nnc(-c2ccc(C)c(-c3ccc(C(=O)Nc4cccc(C#N)c4)cc3)c2)o1`, the inhibition came to 2.41%. Still for that read-out and setting: as for `NS(=O)(=O)c1ccc(N/N=C2\C(=O)Nc3ccc(C(=O)NCCc4c[nH]cn4)cc32)cc1`, the figure is 50.7%; as for `CC1=C(C(=O)Nc2ccc3[nH]ncc3c2)C(c2ccc3ccccc3c2)CC(=O)N1` (stereo not drawn), 2.64%.

In the case of `NCc1ccc(-c2nc(-c3ccc(Cl)c(O)c3)c(-c3ccncc3)[nH]2)cc1`, the inhibition amounted to 4.59%.

Consider `COc1cc(C=NNc2ncnc3c2cnn3-c2ccccc2)ccc1O`, for which the inhibition is 47.7%. On the same count and under the same terms, next, `Cc1ccc(C(=O)NC2CCCCC2)cc1-c1ccc(C(=O)NCC2CC2)cc1`: 1.78%; `COc1cc2c(cc1Nc1nc(N3CCc4ccccc43)c3cc[nH]c3n1)N(C(=O)CN(C)C)CC2`: 0.35%; `CC1=C(C(=O)Nc2ccc3[nH]ncc3c2)C(c2ccc(Cl)c(Cl)c2)CC(=O)N1` (stereo not drawn): 0.15%.

For `Nc1ncnc2occ(-c3ccc(NC(=O)Nc4cc(C(F)(F)F)cc(C(F)(F)F)c4)cc3)c12`, the inhibition was 1.22%.

For the compound `CS(=O)(=O)CCNCc1nc(-c2ccc3ncnc(Nc4ccc(F)c(Cl)c4)c3c2)cs1`, the inhibition was determined as 1.3%. Consider `COc1ccccc1Nc1ncc(-c2ccccc2)o1`, for which the inhibition stood at 2.25%. The same measure, in the same setting: as for `CCn1c(-c2nonc2N)nc2cncc(C(=O)N3CCNCC3)c21`, the figure is 2.98%.

Turning to `CS(=O)(=O)Nc1ccc(N/C=C2\C(=O)Nc3ccccc32)cc1`, the inhibition is 7.94%. Same read-out and setting: next, `CNC(=O)c1cncc(/C=C/c2c(Cl)cccc2Cl)c1`: -0.55%; `Fc1cccc(COc2ccc(Nc3ncnc4sc(-c5cccs5)cc34)cc2Cl)c1`: 1.69%; `N#Cc1c(NC(=O)c2cccc3ccccc23)sc2c1CCCC2`: 5.51%. Same read-out and setting: next, `CCc1cccc(NC(=O)Nc2ccc(Oc3ccc4nc(NC(=O)OC)[nH]c4c3)cc2)c1`: 1.53%; `CCn1c(-c2nonc2N)nc2ccncc21`: 0.52%; `O=C1Nc2ccc(C(=O)c3ccco3)cc2C1=Cc1cc(Cl)c(O)c(Cl)c1`: 24.5%.

With `CS(=O)(=O)CCNCc1ccc(-c2ccc3ncnc(Nc4ccc(OCc5ccccc5)c(Cl)c4)c3c2)o1`, the inhibition was 1.58%.

On to `CCn1c(-c2nonc2N)nc2cncc(C(=O)N3CC[C@H](N)C3)c21`, for which the inhibition stood at 3.29%. Take `Cc1cccc(-c2n[nH]cc2-c2ccc3ncccc3n2)n1`: the inhibition is 0.39%. For the compound `CCCN1CCC=C(c2ccc(Nc3nc(Nc4ccccc4C(N)=O)c4cc[nH]c4n3)c(C)c2)C1`, the inhibition is 5.89%. The same measure, in the same setting: as for `Nc1ncnc2occ(-c3ccc(NC(=O)Nc4cccc(C(F)(F)F)c4)cc3)c12`, the figure is 3.15%.
